Several values for one entry are separate records, joined by “and”; a condition that tells them apart may be missing. Identical values can stand only once. The whole screen tested about 16,000 compounds, of which about 2,600 (16%) were called active. Roughly 20% stayed inconclusive and do not appear here. Calls follow the shape of the dose curve; as a rule, active = well fitted curve in the direction sought with a large enough effect; inconclusive = small, poorly fitted or top-dose-only effect, or effect the other way; inactive = no such curve, though single readings can be large or run the other way. The list is a sample of the results.
biological target: Cytochrome P450 2D6 (Homo sapiens) (UniProt P10635); experiment: Cytochrome panel assay with activity outcomes; details: recombinant CYP, pro-luciferin dealkylation, luminescence, p450-cyp2d6; series mostly up to 57.1 µM
Sequence (P10635 whole entry, looked up): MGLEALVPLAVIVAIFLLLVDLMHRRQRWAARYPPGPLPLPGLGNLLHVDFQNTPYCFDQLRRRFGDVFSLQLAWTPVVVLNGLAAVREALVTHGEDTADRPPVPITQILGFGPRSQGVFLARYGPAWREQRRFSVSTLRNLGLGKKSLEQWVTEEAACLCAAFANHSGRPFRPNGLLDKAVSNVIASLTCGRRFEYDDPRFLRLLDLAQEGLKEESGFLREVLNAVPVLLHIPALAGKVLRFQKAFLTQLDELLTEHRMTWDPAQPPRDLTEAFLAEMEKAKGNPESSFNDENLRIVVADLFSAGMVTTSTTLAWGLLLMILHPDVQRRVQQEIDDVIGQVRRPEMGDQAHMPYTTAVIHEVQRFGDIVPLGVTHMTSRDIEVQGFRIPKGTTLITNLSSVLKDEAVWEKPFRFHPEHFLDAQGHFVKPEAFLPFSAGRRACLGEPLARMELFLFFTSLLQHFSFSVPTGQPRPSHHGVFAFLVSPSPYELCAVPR
% is scaled to controls: 0 for no effect and ±100 for the full control effect.

AC50, inactive:
O=C(CSc1ccc(Cl)cc1)Nc1ccc(N2CCN(C(=O)c3ccc(Cl)cc3)CC2)cc1
Cc1cccc(Oc2ncnc3onc(C)c23)c1C
COc1ccc(Oc2ncc3nc(-c4cc(F)cc(F)c4)c(=O)n(C)c3n2)cc1
CCCc1nnc(NC(=O)CCC(=O)N2CCN(c3ccccn3)CC2)s1
Clc1ccc(/C=N/c2c(-c3ccc(Cl)cc3)nc3n2CCS3)cc1
COc1ccc(OC)c(NC(=O)c2c3c(nc4ccccc24)CCC3)c1
Cn1c(SCC(=O)NC2CC2)nnc1-c1cccc(NC(=O)c2ccccc2F)c1
COC(Cc1nnc(SC)n1-c1ccc(Cl)cc1)OC
CN(C)c1ncc2nc(-c3ccccc3)c(=O)n(CCc3ccccc3)c2n1
CCc1sc(N(C(=O)Cc2ccccc2)c2cccc(F)c2)nc1-c1ccc(C)cc1
CC1=C(C(N)=O)C(c2ccccc2)n2nc(-c3ccncc3)nc2N1 (stereo unspecified)
CCC[C@H]1C[C@H](C(=O)N[C@H]([C@@H]2O[C@H](SC)[C@@H](O)[C@H](O)[C@@H]2O)[C@H](C)O)N(C)C1
N#CC(=C1CCCC1)c1nc(-c2ccccc2)cs1
CC(C)(C)C1CCc2c(C(=O)N/N=C/c3cccs3)csc2C1 (stereo unspecified)
CC(C)n1cc(/C=C2/SC(=O)N(CC(=O)Nc3ccc4c(c3)OCO4)C2=O)c2ccccc21
CN(C)c1ccc(/C=C2\SC(=S)N(Nc3ncc(C(F)(F)F)cc3Cl)C2=O)cc1
CC(C)(C)NC[C@H](O)COc1cccc2c1CCCC2=O
Cc1cc(NC(=O)CSc2nc3ccsc3c(=O)n2Cc2ccccn2)n[nH]1
O=C(N/N=C\c1cn(-c2ccccc2)nc1-c1ccccc1)c1ccc(Br)o1
O=C(Nc1ccc(Br)cc1)C1CCC(=O)N1Cc1ccccc1Cl (stereo unspecified)
Cc1ccc(S(=O)(=O)/N=C(/Nc2c(C)n(C)n(-c3ccccc3)c2=O)c2ccc(Cl)cc2)cc1
COc1ccc(CCNC(=O)c2ccc3c(=O)n(Cc4ccco4)c(=S)[nH]c3c2)cc1OC
NS(=O)(=O)c1ccc(NS(=O)(=O)c2ccc(NC(=O)c3ccc(-c4ccccc4)cc3)cc2)cc1
COCCn1c(=O)c(-c2cccc(F)c2)nc2cncnc21
Cc1cc(C(F)F)n2nc(C(=O)Nc3cccnc3Cl)nc2n1
COc1ccc2c(c1)c(CC(=O)O)c(C)n2C(=O)c1ccc(Cl)cc1
CCc1noc(C)c1C(=O)Nc1nc(-c2cc(C)ccc2C)c(C)s1
CCOc1ccc(NC(=S)NC(=O)/C=C/c2ccc(C)cc2)c([N+](=O)[O-])c1
COc1ccc(N(C)S(=O)(=O)c2ccc3c(c2)CCC(=O)N3)cc1
O=C(Cn1nnc2ccccc21)N1CCCCC1
Oc1[nH]c2ccccc2c1N=Nc1ccc(C(F)(F)F)cn1
Cc1ccc(-c2noc(-c3cc4ccccc4oc3=O)n2)cc1
CC(C)(C)C(=O)N1CCC(O)(CS(=O)(=O)Cc2ccc(Cl)cc2)CC1
COCCNC(=O)c1sc2nc(-c3ccccc3)cn2c1C
O=c1cnc2cnc(N3CCOCC3)nc2n1CCc1ccccc1
COCCn1c(=O)c(-c2ccc(OC)cc2)nc2cnc(N3CCOCC3)nc21
COc1cccc(Nc2ncc3nc(C)c(=O)n(C4CC4)c3n2)c1
CCOC(=O)C1=C(N)n2c(s/c(=C/c3ccccc3)c2=O)=C(C(=O)OCC)C1c1ccccc1 (stereo unspecified)
COc1ccccc1NC(=O)N1CCC(c2nnc(SCC(N)=O)n2C)CC1
CC(C)C(=O)NC(=S)Nc1ccccc1C(=O)Nc1ccccc1
CC1Cc2ccccc2N1C(=O)c1cc2c(=O)n3ccccc3nc2n1C (stereo unspecified)
CCC(=S)/C=C1\Sc2ccccc2N1CCCS(=O)(=O)O
CCOC(=O)N1CCN(C(=O)CSCc2nc(-c3ccccc3F)oc2C)CC1
Cc1nc(C(=O)Nc2cccc(Cl)c2Cl)nn1-c1cc(OC(C)C)c(Cl)cc1Cl
CCN(CC)S(=O)(=O)c1ccc2c(c1)nc(SCC(=O)N1CCOCC1)n2-c1ccccc1OC
CCCc1nnc(SCC(=O)N2CCCCC2)n1CC1CCCO1 (stereo unspecified)
CCOC(=O)c1ccc(N)cc1
Cc1ccc(S(=O)(=O)NCC2CCC(C(=O)O)CC2)cc1 (stereo unspecified)
Cc1noc(C)c1C(=O)N1CCC[C@@]2(CCN(Cc3nccs3)C2)C1
O=C(c1ccncc1)N1CCC[C@@]2(CCN(c3ncccn3)C2)C1
Cc1sc2nc(SCc3nc(-c4cccs4)no3)n(-c3ccccc3)c(=O)c2c1C
Cc1cc2ccccn2c1C(=O)c1nc(N2CCOCC2)ncc1Cl
O=C(c1cccs1)n1nc(-c2ccc(Cl)cc2)nc1NCc1ccco1
CCc1cccc2c(C=C(C#N)C#N)cn(CC(=O)N3CCCCC3)c12
CCn1c(SCC(=O)Nc2sc3c(c2C(N)=O)CCC(C)C3)nnc1-c1ccco1 (stereo unspecified)
O=C1C(CCS(=O)c2ccccc2)C(=O)N(c2ccccc2)N1c1ccccc1 (stereo unspecified)
COC(=O)COc1ccc(/C=C2/SC(=O)N(CC(=O)N3CCCC3)C2=O)cc1Br
Cc1ccc(NC(=S)c2nc3ccccc3s2)cc1
COc1cnc(NS(=O)(=O)c2ccc(N)cc2)nc1
COc1ccc([C@@H]2CNC(=O)C2)cc1OC1CCCC1
CC(=O)N[C@@H](CC(=O)O)C(=O)O
Cc1c(-n2cc(C(=O)c3cc(Cl)ccc3O)cc(C#N)c2=O)c(=O)n(-c2ccccc2)n1C
COc1cccc(Nc2ncc3nc(-c4ccc(F)cc4)c(=O)n(CCC#N)c3n2)c1
CCOC(=O)N1CCN(C(=O)CCn2nc(-c3ccccc3)ccc2=O)CC1
Cc1ccc(SCc2cc(=O)[nH]c(/N=C(\N)Nc3ccc(C)c(C)c3)n2)cc1
COCCn1c(=O)c(-c2cn(C)c3ccccc23)nc2cnc(Oc3ccc(OC)cc3)nc21
CCCCOc1cc(C[C@@H]2CNC(=O)N2)ccc1OC
COC(=O)C1CSC(C(=O)OC)N1C(=O)Nc1ccccc1 (stereo unspecified)
COC(=O)Cn1nc(-c2ccccc2)n(-c2ccccc2)c1=S
Nc1cc(-c2nn[nH]n2)ccc1F
N[C@H](CCC(=O)NCS(=O)(=O)O)C(=O)O
CC(=O)Nc1ccc2c(c1)OCCO2
O=C(c1cccc(F)c1)N1CCC2(CC1)CN(c1ccncc1)C2
O=C(C1CCN(S(=O)(=O)N2CCOCC2)CC1)N1CCN(c2ccccc2)CC1

AC50, active:
COc1ccc(/C=C/C(=O)Nc2cc(C(F)(F)F)ccc2Cl)cc1 2.82 µM
N#Cc1cccc(-c2nccc(-n3ccnc3)n2)c1 12.6 µM
COc1ccccc1C(c1nnnn1C(C)(C)C)N1CCN(Cc2ccncc2)CC1 (stereo unspecified) 2.82 µM
CSc1ccc(CNc2ccc(C)c(C)c2)cc1 11.2 µM
O=C(NCCCn1ccnc1)c1ccc(Br)c(S(=O)(=O)N2CCOCC2)c1 0.316 µM
COc1ccc(CNCCc2ccccc2)cc1OCC(N)=O 0.398 µM
c1csc(CNc2ccnc(-c3ccoc3)n2)c1 3.16 µM
Cc1ccc(S(=O)(=O)Nc2ccc(=O)n(Cc3ccc(Cl)c(Cl)c3)c2)cc1 3.98 µM
CCn1ccnc1C[C@@H]1COc2ccccc2O1 1.58 µM
Clc1ccc(CC[C@H](Cn2ccnc2)Sc2c(Cl)cccc2Cl)cc1 1.26 µM
CC(C)CC(C(=O)NCC1CCCO1)N(C(=O)Cn1nnc(-c2ccc(F)cc2)n1)c1ccccc1F (stereo unspecified) 20 µM
CC(NC(=O)c1ccc(N2CCCC2=O)cc1)c1ccccc1 (stereo unspecified) 7.94 µM
COc1ccc(Cn2c(SCc3ccccc3C)nc3cc(OC)c(OC)cc3c2=N)cc1 1.26 µM
Fc1ccc(Cn2c(SCc3ccc(F)c(C(F)(F)F)c3)nnc2C(F)(F)F)cc1 15.8 µM
CCNc1ncc2nc(CCc3ccccc3)c(=O)n(-c3ccc(OC)cc3)c2n1 0.251 µM
CC1CCCN(CCCNC(=O)C2CC(=O)N(c3ccc(F)c(Cl)c3)C2)C1 (stereo unspecified) 15.8 µM
CC(=O)OC[C@@H]1O[C@H](C/C=N\O[C@@H]2O[C@H](COC(C)=O)[C@@H](OC(C)=O)[C@H](OC(C)=O)[C@H]2OC(C)=O)C=C[C@@H]1OC(C)=O 3.98 µM
COc1ccccc1CNc1ncncc1-c1ccccc1OC 10 µM
CS(=O)(=O)N1CCC2(CCN(C(c3ccccc3)c3ccccc3)CC2)CC1 3.16 µM

activity, negative = inhibition, inactive:
O=C(O)[C@@H]1[C@H](C(=O)O)[C@H]2C(=O)C=C[C@H]1N2Cc1ccccc1 3.08% [at 11.4 µM]
COCn1c2ccccc2c2nnc(C(C)=O)nc21 -15.8% [at 11.4 µM] and -6.91% [at 11.4 µM]
O=C(c1cc(Br)ccc1O)c1cc(Br)ccc1O -11.4% [at 11.4 µM]
O=C(O)/C=C\c1ccc(O)c(O)c1 4.2% [at 25.6 µM]
CN(C)S(=O)(=O)c1nc(Cl)c2[nH]cnc2n1 9.4% [at 11.4 µM]
Cn1c([N+](=O)[O-])cnc1COC(N)=O 1.78% [at 25.6 µM]
C[C@@H](c1ccccc1)N1C(=O)[C@H]2[C@H]3[C@H](O)[C@H](O)C/C(=N/OC[C@@H](O)COCc4ccco4)[C@H]3CC[C@@H]2C1=O -0.906% [at 11.4 µM]
O=C(O)/C=C\c1ccc(Cn2ccnc2)cc1 0.822% [at 25.6 µM]
